Molecules are shown by their SMILES. Active and inactive are the calls of the source. Rule for the calls: active = hit-call score of the fitted dose curve at least 0.9, where 1 is the maximum; inactive = score below 0.9.

As a reminder, the AC50 is the concentration at which the activity in the assay is half-maximal.

Read-out in this test: Heat shock 70 kDa protein 1 (HSPA1A), gene 3303
The experiment in a line: LTEA_HepaRG_HSPA1A: Life Technologies and Expression Analysis (LTEA) Assay for Heat shock 70 kDa protein 1 (HSPA1A) using HepaRG (AID 2283502). The following applies: mRNA level, 48 h; actives raise or lower the signal. How it is done: LTEA_HepaRG is a cell based, multiplexed-readout assay that uses HepaRG, a human liver cell line, with measurements taken at 48 hours after chemical dosing on a 96-well plate.LTEA_HepaRG_HSPA1A is one of 102 assay component(s) measured in the LTEA HepaRG cell culture assay. It is a marker of Oxidative Stress.Data from the assay component LTEA_HepaRG_HSPA1A was analyzed into 1 endpoint. This assay endpoint, LTEA_HepaRG_HSPA1A, was analyzed with bidirectional fitting relative to DMSO as the negative control and baseline of activity. Using a type of inducible reporter, measures of mRNA induction for gain or loss-of-signal activity can be used to understand regulation of transcription factor activity. To generalize the intended target to other relatable targets, this assay endpoint is annotated to the dna binding intended target family, where the subfamily is heat shock protein.
A total of 1060 chemcials from the ToxCast library were tested in eight-point concentration-response experiments. Cell culture and cytotoxicity assays were conducted at Thermo Fisher Scientific's Custom Services facility (Madison, WI). A single lot of human HepaRG cells (Thermo Fisher Scientific, Frederick, MD) was used for the cell culture experiments. 96-well format collagen type I coated plates of human HepaRG cells were prepared using established methods. Briefly, cryopreserved HepaRG cells were thawed, plated at a density of approximately 100,000 cells/well in HepaRG Thaw, Plate, and General Purpose media (HPRG770, Thermo Fisher Scientific), and incubated for 48 hours. 0.5% DMSO was selected as vehicle control to balance the requisite need of DMSO in HepaRG cultures to maintain differentiation (for example, baseline metabolism, proportions of hepatocytes vs. cholangiocytes), while enabling further hepatic receptor pathway activation (for example, PXR and CAR) in response to chemical exposure. 48 hours after plating, the culture medium was replaced with HepaRG Serum-Free Incudtion Media. Cells were exposed to each test chemical in duplicate and maintained in CO2 incubators for another 48 hours. Chemical plates were thawed to room temperature and 200x concentrations of treatment groups were prepared. 8-point conentration-reponse curves were made with the highest exposure at 100 uM, followed by half-log dilutions, all in 0.5% DMSO. Each test plate contained variouse controls, induction positive controls (1mM phenobarbital), cytotoxicity positive controls ([…] aflatoxin B1), vehicle controls (0.5% DMSO), and total lysis controls (0.5% DMSO). Cell morphology images were taken using an Essen IncuCyte FLR automated microscope, with six 96-well plates imaged in about 24 minutes. Images were captured and exported and JPEG files. Spent culture media was transfered to black-well plates for the LDH assay, and remaining media was sorted at -80 C for later use. Cells were treated with RLT buffer and frozen until shipped for gene expression analysis. Total RNA was isolated from the cell suspension in 75 uL of Buffer RLT (Qiagen, Germantown, MD 20874) by Quintiles/Expression Analysis (Durham, NC) using a custom isolation procedure. Total RNA from each plate well was transferred to a preamplification plate. Fluidigm's 96.96 Dynamic ArrayTM (Fluidigm, Amsterdam, the Netherlands) technology was used for gene expression analyses by quantitative reverse transcription polymerase chain reaction (qRT-PCR, performed by Quintiles/Expression Analysis, Durham, NC)89. Standard TaqManTM Assays (Applied Biosystems/ThermoFisher Scientific, Foster City, CA) were used to assess the expression of 93 genes selected based on their selectivity and sensitivity to important hepatic receptors known to be modulated by environmental chemicals; importance in human hepatocyte functionality; and hepatotoxicity. […]
Turning to `CSC(=O)c1c(C(F)F)nc(C(F)(F)F)c(C(=O)SC)c1CC(C)C`, the compound was classed as inactive.
On the same count and under the same terms, with `COC(=O)N(C(=O)N1CO[C@@]2(C(=O)OC)Cc3cc(Cl)ccc3C2=N1)c1ccc(OC(F)(F)F)cc1` the entry was “inactive”.
On the same count and under the same terms, with `COCC(=O)N(c1c(C)cccc1C)C(C)C(=O)OC` (stereo not given) the entry was “inactive”.
As for `Cc1c(COC(=O)[C@@H]2[C@H](/C=C(\Cl)C(F)(F)F)C2(C)C)cccc1-c1ccccc1`, the result was inactive.
Still for that read-out and setting: with `CS(=O)(=O)c1ccc(C(=O)C2C(=O)CCCC2=O)c([N+](=O)[O-])c1` the entry was “inactive”; with `CNC(=O)Oc1cccc2ccccc12`, “inactive”.
Take `O=C(Nc1ccccc1-c1ccc(Cl)cc1)c1cccnc1Cl`: the result was inactive.
Regarding `CCNC(=O)NC(=O)C(C#N)=NOC`, the compound was called inactive.
On the same count and under the same terms, with `COC(=O)NS(=O)(=O)c1ccc(N)cc1` the entry was “inactive”; with `CCOc1cc(C(C)(C)C)ccc1C1COC(c2c(F)cccc2F)=N1` (stereo not given), “inactive”.
The same measure, in the same setting: in the case of `CCOc1nc(F)cc2nc(S(=O)(=O)Nc3c(Cl)cccc3Cl)nn12` it was “inactive”.
Same read-out and setting: with `CCCCOCN(C(=O)CCl)c1c(CC)cccc1CC` the entry was “inactive”; with `COP(=O)(OC)O/C(C)=C/C(=O)N(C)C`, “inactive”; with `Cc1nc(N(C)C)nc(OC(=O)N(C)C)c1C`, “inactive”.
In the case of `CC(C)=CC1C(C(=O)OCc2coc(Cc3ccccc3)c2)C1(C)C` (stereo not given), the outcome was inactive.
Same read-out and setting: with `N#Cc1c[nH]cc1-c1cccc2c1OC(F)(F)O2` the entry was “inactive”; with `CO/N=C(/C1=NOCCO1)c1ccccc1Oc1ncnc(Oc2ccccc2Cl)c1F`, “inactive”.
`CCOP(=S)(OCC)Oc1nc(Cl)n(C(C)C)n1`: the result was inactive.
As for `Nc1cnn(-c2ccccc2)c(=O)c1Cl`, the outcome was inactive.
Consider `CC(C)Oc1cccc(NC(=O)c2ccccc2C(F)(F)F)c1`, for which the call was inactive.
Same read-out and setting: in the case of `O=C(O)c1c(Cl)ccc2cc(Cl)cnc12` it was “inactive”; in that of `CC(C)(C)C(=O)C(Oc1ccc(Cl)cc1)n1cncn1` (stereo not given), “inactive”; in that of `COP(=S)(OC)Oc1ccc([N+](=O)[O-])c(C)c1`, “inactive”.
Still for that read-out and setting: with `CCCN(CC)CC1COC2(CCC(C(C)(C)C)CC2)O1` (stereo not given) the entry was “inactive”.
Same read-out and setting: with `COc1ccc(-c2ccccc2)cc1NNC(=O)OC(C)C` the entry was “inactive”; with `Cc1cc(C)nc(Nc2ccccc2)n1`, “inactive”.
Turning to `Cn1c(-c2ccccc2)cc(-c2ccccc2)[n+]1C`, the AC50 is 40.2 µM (active).
With `Clc1cccc(C(Cl)(Cl)Cl)n1`, the compound was called inactive.
As to `CC1(C)CCC(=Cc2ccc(Cl)cc2)C1(O)Cn1cncn1` (stereo not given), the outcome was inactive.
Consider `COc1cc(OC)nc(NC(=O)NS(=O)(=O)c2ncccc2OCC(F)(F)F)n1`, for which the AC50 was 0.237 µM (active).
For `CC1(C)C(C=C(Cl)Cl)C1C(=O)OC(C#N)c1cccc(Oc2ccccc2)c1` (stereo not given), the outcome was inactive.
Take `C=CCOC(=O)C(C)(C)OC(=O)c1cc(-n2c(=O)cc(C(F)(F)F)n(C)c2=O)ccc1Cl`: the call was inactive.
The same measure, in the same setting: in the case of `COC(=O)c1c(C(F)F)nc(C(F)(F)F)c(C2=NCCS2)c1CC(C)C` it was “inactive”.
For `Nc1c(Cl)c(F)nc(OCC(=O)O)c1Cl`, the result was inactive.
On the same count and under the same terms, with `CC(C)C1(C)N=C(c2ncccc2C(=O)O)NC1=O` (stereo not given) the entry was “inactive”.
For the compound `CN/C(=N\[N+](=O)[O-])NCc1cnc(Cl)s1`, the compound was classed as inactive.
In the case of `CCCCC(O)(Cn1cncn1)c1ccc(Cl)cc1Cl` (stereo not given), the AC50 was 18.8 µM (active).
`N#Cc1c(Cl)cccc1Cl`: the call was inactive.
For the compound `OC(c1ccc(Cl)cc1)(c1ccc(Cl)cc1)C(Cl)(Cl)Cl`, the AC50 was 89.3 µM (active).
In the case of `COP(=S)(OC)SCn1nnc2ccccc2c1=O`, the call was inactive.

The values are drawn from PubChem BioAssay (EPA / NIEHS).
